LYP inh 2 = PTPN22 phosphatase inhibitors, primary screen, biochemical, DiFMUP fluorescence, 2 µM | inhibition, % at 2 µM | Tyrosine-protein phosphatase non-receptor type 22 (Homo sapiens), Q9Y2R2 | actives 0.21% (n = 96,000) | recombinant LYP catalytic domain;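 active means inhibition at 2 µM at or above a set limit, the screen mean plus 3 SD, cut at about 24% in these data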;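 further: 0% = DMSO with enzyme and 100% = enzyme fully blocked by orthovanadate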
FAK blocker = FAK kinase inhibitors, primary screen, biochemical; Focal adhesion kinase 1 (Homo sapiens), Q05397; biochemical FAK kinase activity assay; inhibition, %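 (tested at 7 µM)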; actives 0.84% (n = 97,000);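 further: 0% = DMSO and 100% = reference compound high control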
Target sequence (Q05397 whole entry, looked up): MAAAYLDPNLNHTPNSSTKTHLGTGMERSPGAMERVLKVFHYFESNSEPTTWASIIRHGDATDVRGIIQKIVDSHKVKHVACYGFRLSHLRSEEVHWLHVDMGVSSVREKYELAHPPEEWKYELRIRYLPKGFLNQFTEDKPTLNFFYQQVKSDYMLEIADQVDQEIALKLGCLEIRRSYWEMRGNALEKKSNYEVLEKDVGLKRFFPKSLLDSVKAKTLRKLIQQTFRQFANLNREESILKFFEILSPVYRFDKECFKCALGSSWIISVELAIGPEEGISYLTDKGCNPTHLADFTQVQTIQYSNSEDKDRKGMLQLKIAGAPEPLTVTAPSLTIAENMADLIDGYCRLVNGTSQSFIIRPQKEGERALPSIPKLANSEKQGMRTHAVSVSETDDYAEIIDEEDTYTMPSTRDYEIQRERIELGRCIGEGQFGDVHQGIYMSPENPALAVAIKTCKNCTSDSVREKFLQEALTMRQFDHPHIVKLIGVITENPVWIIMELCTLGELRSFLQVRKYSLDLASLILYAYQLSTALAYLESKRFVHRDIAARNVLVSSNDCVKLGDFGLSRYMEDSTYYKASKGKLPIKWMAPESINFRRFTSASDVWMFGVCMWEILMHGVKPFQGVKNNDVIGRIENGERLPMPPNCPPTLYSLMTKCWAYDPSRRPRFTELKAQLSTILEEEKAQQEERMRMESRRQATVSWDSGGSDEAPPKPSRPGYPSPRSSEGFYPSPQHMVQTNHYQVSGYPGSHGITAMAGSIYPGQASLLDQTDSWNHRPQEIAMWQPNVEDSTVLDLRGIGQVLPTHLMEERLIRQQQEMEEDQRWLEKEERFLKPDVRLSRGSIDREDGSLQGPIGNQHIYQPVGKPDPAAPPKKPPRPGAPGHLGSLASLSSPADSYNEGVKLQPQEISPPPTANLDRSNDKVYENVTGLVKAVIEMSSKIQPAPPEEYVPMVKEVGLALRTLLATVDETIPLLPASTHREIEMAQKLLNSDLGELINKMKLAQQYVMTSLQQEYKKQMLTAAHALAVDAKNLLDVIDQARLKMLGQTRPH
ERa SRC1 inh = ERα–SRC-1 coactivator interaction inhibitors, primary screen, biochemical, TR-FRET, ERα LBD, estradiol-bound; Estrogen receptor (Homo sapiens), P03372; TR-FRET ER-alpha LBD / SRC-1 peptide; inhibition, % at 25.6 µM; actives 1.7% (n = 86,000); AID 629, 2007; in the data active means inhibition above about 50%;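 further: 0% = receptor plus peptide control and 100% = peptide only without receptor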
PTPN22 act = LYP phosphatase activators, primary screen, biochemical, DiFMUP fluorescence, 2 µM | Tyrosine-protein phosphatase non-receptor type 22 (Homo sapiens), Q9Y2R2 | recombinant LYP; 0 = plate median, 100 = signal doubled | activation, % at 2 µM | actives 0.11% (n = 96,000);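 active means activation at 2 µM above a set limit, the mean plus 5 SD, cut at about 37% in these data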
ERa SRC1 pot = enhancers of ERα–SRC-1 coactivator binding, primary screen, biochemical, TR-FRET, ERα LBD, low estradiol; Estrogen receptor (Homo sapiens), P03372; TR-FRET ERalpha-LBD/SRC-Cy5 coactivator binding, 2 h; 100 = basal binding, no effect; coactivator binding (% of control), % at 25.6 µM; actives 1.3% (n = 86,000); AID 639, 2007; in the data active means activity above about 200%;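 further: binding measured in presence of low estradiol as agonist stimulus; 0% = peptide alone without receptor and 100% = receptor with peptide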
ERb SRC1 inh = inhibitors of ERβ-SRC1 coactivator interaction, primary screen, biochemical, TR-FRET, ERβ LBD, SRC-1 peptide. inhibition, % at 25.6 µM. AID 633, 2007. TR-FRET ER-beta LBD / SRC1-Cy5 peptide binding; receptor agonist-loaded with 1 µM estradiol. actives 1.3% (n = 86,000). Estrogen receptor beta (Homo sapiens), Q92731;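 active means compounds whose percent inhibition of the receptor-coactivator binding signal exceeds about 50% in the single-dose screen, limit read from the data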;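 further: 0% = receptor plus peptide wells without compound and 100% = peptide-only wells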
FAK inh confirm = FAK kinase inhibitors, retest, confirmation, biochemical. FAK kinase biochemical inhibition assay. actives 28% (n = 750). shares compounds with FAK blocker. inhibition, % at 7 µM. AID 794, 2007
* hit, by the source's call; [ ] = remark or other dose. Compounds with a hit are over-represented: about 3.4% of the library has one in this group of screens. Unless noted, no stated cut-off is given here; in the data, active means inhibition above about 19%; inactive means the rest.

Results for CCOC(=O)C1CCN(C(=O)Nc2ccc3nc(-c4ccco4)c(-c4ccco4)nc3c2)CC1 ?
LYP inh 2: 3; FAK blocker: 93*; ERa SRC1 inh: 96*[fluorescence artefact?]; PTPN22 act: -4; ERa SRC1 pot: 31; ERb SRC1 inh: 95*[fluorescence artefact?]; FAK inh confirm: 5

What do the screens show for `O=c1c2ccccc2[nH]c(=S)n1C1CCCCC1`?
LYP inh 2: 5; FAK blocker: -4; ERa SRC1 inh: -18; PTPN22 act: -7; ERa SRC1 pot: 123; ERb SRC1 inh: -16

Results for c1ccc2c3c([nH]c2c1)-c1[nH]ncc1CC3 ?
LYP inh 2: 6; FAK blocker: 42*; ERa SRC1 inh: -14; PTPN22 act: -7; ERa SRC1 pot: 110; ERb SRC1 inh: 1; FAK inh confirm: 20*

Results for CCCCC(=O)Nc1cc(C(=O)NCCc2ccccc2)ccc1Cl ?
LYP inh 2: 12; FAK blocker: 2; PTPN22 act: -7

How did Clc1ccc2[nH]c3c(c2c1)CCc1cn[nH]c1-3 do in these assays?
LYP inh 2: -4; FAK blocker: 20*; ERa SRC1 inh: 20; PTPN22 act: 1; ERa SRC1 pot: 59; ERb SRC1 inh: 5; FAK inh confirm: 7

Results for CCCCc1ccc(-c2ccc(Br)cc2O)nc1 ?
LYP inh 2: -3; FAK blocker: 1; ERa SRC1 inh: -4; PTPN22 act: 4; ERa SRC1 pot: 98; ERb SRC1 inh: -5

Results for COCCCNC(=S)NNC(=O)c1cccnc1 ?
LYP inh 2: -9; FAK blocker: 0; ERa SRC1 inh: 4; PTPN22 act: 12; ERa SRC1 pot: 116; ERb SRC1 inh: 11

What do the screens show for `Cc1cc(NC(=O)CCC(=O)N(CC(=O)NCC2CCCO2)c2ccc3c(c2)OCCO3)no1` (configuration not stated)?
LYP inh 2: -2; FAK blocker: -5; ERa SRC1 inh: 4; PTPN22 act: 0; ERa SRC1 pot: 96; ERb SRC1 inh: -1

How did Cc1ccc(-n2nc3ccc(NC(=O)c4ccc5c(c4)OCO5)cc3n2)cc1 do in these assays?
LYP inh 2: 22; FAK blocker: 25*; ERa SRC1 inh: 88*[fluorescence artefact?]; PTPN22 act: -19; ERa SRC1 pot: 60; ERb SRC1 inh: 66*[fluorescence artefact?]; FAK inh confirm: 15

Results for Cc1ccc(-c2nc(N)c3c(-c4ccc(C)cc4)nn(C(C)(C)C)c3n2)cc1 ?
LYP inh 2: -16; FAK blocker: 9; PTPN22 act: 13

How did CCOc1ccc(C(=O)Nc2cccc(-c3cc4ccccc4oc3=O)c2)cc1[N+](=O)[O-] do in these assays?
LYP inh 2: -9; FAK blocker: 30*; PTPN22 act: 12; FAK inh confirm: 13

How did C=C(C)CN(CC)C(=O)COc1ccc(S(=O)(=O)Nc2ccc(OC)cc2)cc1 do in these assays?
LYP inh 2: -2; FAK blocker: 30*; PTPN22 act: 0; FAK inh confirm: 0

What do the screens show for `CC(C)OCCCn1c(=N)c(C(N)=S)cc2c(=O)n3ccccc3nc21`?
LYP inh 2: 2; FAK blocker: 32*; ERa SRC1 inh: 38; PTPN22 act: -4; ERa SRC1 pot: 101; ERb SRC1 inh: 16; FAK inh confirm: 6

How did Cc1ccc(NC(=O)N2C(=O)C3(OCCO3)c3ccccc32)cc1 do in these assays?
LYP inh 2: 0; FAK blocker: -2; ERa SRC1 inh: -9; PTPN22 act: -3; ERa SRC1 pot: 120; ERb SRC1 inh: -7

How did COc1ccc(-c2oc3ncnc(NCCCN4CCOCC4)c3c2-c2ccc(OC)cc2)cc1 do in these assays?
LYP inh 2: 2; FAK blocker: 34*; ERa SRC1 inh: -2; PTPN22 act: 0; ERa SRC1 pot: 82; ERb SRC1 inh: -3; FAK inh confirm: 9

How did O=C(Cc1cccs1)Nc1nnc(CCc2ccccc2)s1 do in these assays?
LYP inh 2: -8; FAK blocker: 1; ERa SRC1 inh: 16; PTPN22 act: 5; ERa SRC1 pot: 103; ERb SRC1 inh: 19

Results for CCOc1cc(/C=C2/C(=N)N3C=CSC3=NC2=O)ccc1OCCCOc1ccccc1C ?
LYP inh 2: 3; FAK blocker: 0; ERa SRC1 inh: 38; PTPN22 act: -6; ERa SRC1 pot: 79; ERb SRC1 inh: 33

What do the screens show for `Clc1ccc(C(c2nnnn2CCc2ccccc2)N2CCSCC2)cc1` (configuration not stated)?
LYP inh 2: 9; FAK blocker: -9; ERa SRC1 inh: -4; PTPN22 act: -6; ERa SRC1 pot: 101; ERb SRC1 inh: -1

How did CCc1ccc(NC(=O)CCNS(=O)(=O)c2cccc3nsnc23)cc1 do in these assays?
LYP inh 2: -15; FAK blocker: 0; ERa SRC1 inh: -5; PTPN22 act: 14; ERa SRC1 pot: 104; ERb SRC1 inh: 6

Results for CCOCCCn1c(=N)c(C(=O)NCc2ccc3c(c2)OCO3)cc2c(=O)n3ccccc3nc21 ?
LYP inh 2: 1; FAK blocker: 4; ERa SRC1 inh: 36; PTPN22 act: -3; ERa SRC1 pot: 73; ERb SRC1 inh: 24

Results for O=c1c(-c2nc3ccccc3s2)cccn1Cc1ccc(Cl)c(Cl)c1 ?
LYP inh 2: 18; FAK blocker: -3; PTPN22 act: -16

How did CCN(CC)S(=O)(=O)c1cccc(-c2cn3cc(C)ccc3n2)c1 do in these assays?
LYP inh 2: -15; FAK blocker: 10; ERa SRC1 inh: -8; PTPN22 act: 16; ERa SRC1 pot: 91; ERb SRC1 inh: -3

What do the screens show for `COc1ccc(-c2nn3c(-c4ccc(F)cc4)nnc3s2)cc1`?
LYP inh 2: -1; FAK blocker: 36*; ERa SRC1 inh: 24; PTPN22 act: -1; ERa SRC1 pot: 95; ERb SRC1 inh: 14; FAK inh confirm: 9

How did O=[N+]([O-])c1cc(/C=N\Nc2nccs2)ccc1O do in these assays?
LYP inh 2: 40*; FAK blocker: 91*; ERa SRC1 inh: 100*[fluorescence artefact?]; PTPN22 act: -38; ERa SRC1 pot: 2; ERb SRC1 inh: 100*[fluorescence artefact?]; FAK inh confirm: 72*

How did O=c1oc2ccccc2cc1-c1nc2ccccc2o1 do in these assays?
LYP inh 2: -4; FAK blocker: 2; PTPN22 act: 1

What do the screens show for `Cc1cccn2c(=O)c(C=Nc3ccccc3)c(NCc3ccco3)nc12`?
LYP inh 2: -10; FAK blocker: 24*; ERa SRC1 inh: 12; PTPN22 act: 6; ERa SRC1 pot: 105; ERb SRC1 inh: 18; FAK inh confirm: 4

How did c1ccc(CNc2ncnc3sc4c(c23)CCC4)nc1 do in these assays?
LYP inh 2: 4; FAK blocker: 20*; ERa SRC1 inh: -3; PTPN22 act: 0; ERa SRC1 pot: 104; ERb SRC1 inh: 7; FAK inh confirm: 3

Screens (PubChem BioAssay)
